Measurements reported in PubChem BioAssay (NCI).
About 83,000 compounds went through this panel and 20% of them were active in at least one assay; those are over-represented in the sample as a whole.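 Testing used 96-well plates and a 48-hour single-concentration exposure. Example: -40 means 40% of the starting cells died.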 The source made the active and inactive calls. Rule for the calls: active = growth percent below 10; inactive = the rest.

System: HL-60(TB) leukemia
Assay: NCI-60 one-dose screen, 48 h (100 = growth as untreated, 0 = no growth, -100 = all killed)
Details: 10 µM unless noted

SMILES	growth
C/C(=N\NC(=O)/C=C/CC(=O)O)c1nnn(-c2ccc([N+](=O)[O-])cc2)c1C	98% (inactive)
O=C(C[n+]1ccnc2ccccc21)c1ccc(O)c(O)c1	-24.7% (active)
Cc1ccc(NC(=O)N[C@@H](Cc2cc(F)cc(F)c2)C(=O)NC2C(=O)N3C[C@H](O)C[C@H]3C(=O)N3CCCC[C@H]3C(=O)N[C@@H](CO)C(=O)N3C[C@H](C)C[C@H]3C(=O)O[C@H]2C)c(F)c1 (some centres undefined)	16.2% (inactive)
CCN(CC)S(=O)(=O)c1ccc(-c2nc(C(Cl)Cl)nc3cc(C)nn23)cc1	-9.17% (active)
CCc1ccc(NC(=O)N[C@@H](Cc2cccc(C)c2)C(=O)N[C@@H]2C(=O)N3CCC[C@H]3C(=O)N3CCCC[C@H]3C(=O)N[C@@H](CO)C(=O)N3C[C@H](C)C[C@H]3C(=O)O[C@H]2C)c(F)c1	15.8% (inactive)
O=C1[C@@H]2Cc3c([nH]c4ccccc34)[C@H](c3c(Cl)cccc3Cl)N2C(=O)CN1C1CCN(Cc2ccccc2)CC1	29.3% (inactive)
O=C(CN1C(=O)CSC1=O)Nc1ccc(C(=O)/C=C/c2cc3ccccc3nc2Cl)cc1	71.9% (inactive)
C=C(C)[C@@H]1CC[C@]2(C(=O)NCCCCCN(CCC#N)CCC#N)CC[C@]3(C)[C@H](CC[C@@H]4[C@@]5(C)CCC(=O)C(C)(C)[C@@H]5CC[C@]43C)[C@@H]12	127% (inactive)
C[C@H](Nc1ncnc2ccc(-c3cnc(Cl)c(NS(C)(=O)=O)c3)cc12)c1ccccc1	-17.6% (active)
CS(=O)(=O)c1ccc(-c2nn(-c3ccccc3)cc2/C=C/C(=O)c2ccc(Br)cc2)cc1	51.9% (inactive)
COc1ccc(-n2c(SCc3n[nH]c(=S)o3)nc3ccc(Cl)cc3c2=O)cc1	109% (inactive)
COc1cc2cc(Oc3ccc(NC(=O)c4cccc(C(F)(F)F)c4)cc3)c(C)nc2cc1OCCN(C)C	97.2% (inactive)
O=C1C(SCc2ccccc2)=C(Cl)CN1c1ccc(Cl)cc1	44% (inactive)
Cc1ccc(NC(=O)CNc2cc(C(N)=O)cc(F)c2C)c(Cl)c1	133% (inactive)
O=C1NC(=O)c2c1c1c3ccccc3ccc1c1[nH]c3ccccc3c21	16.8% (inactive)
Cc1ccc(-c2nc(SCC(=O)c3ccccc3)nc(Nc3ccc(S(N)(=O)=O)cc3)c2C#N)cc1	95.9% (inactive)
NS(=O)(=O)c1ccc(Nc2nc(N/N=C/C=C/c3ccccc3)nc(Nc3ccccc3)n2)cc1	38.6% (inactive)
Cc1nc(-c2cc3ccccc3oc2=O)ccc1C(=O)/C=C/c1ccc(Cl)c(Cl)c1	97.9% (inactive)
O=C(N/N=C/c1ccc[nH]1)c1[nH]c2ccc(Br)cc2c1-c1ccccc1	-39.1% (active)
Clc1cccc(/C=N/Nc2nc(N/N=C/c3cccc(Cl)c3)nc(N3CCCCC3)n2)c1	97% (inactive)
C#CCOc1ccc(C(Nc2cc(Cl)ccc2Cl)c2nnnn2C2CCCCC2)cc1 (centres undefined)	88.4% (inactive)
COc1ccc(NC2=C(Br)C(=O)C(C)=C(C)C2=O)cc1OC	-34.6% (active)
C#Cc1nc(/C=C/CCCCCCC(=O)NO)cs1	-64.8% (active)
N#Cc1cccc(NC(=O)c2cc(-c3ccc(F)cc3F)ccc2O)c1	-29.2% (active)
CCN1C(=S)N(c2ccccc2)C2NC(=O)N(/N=C/C=C/c3ccccc3OC)C21 (centres undefined)	64.2% (inactive)
Nc1n[nH]c2cccc(C#Cc3cccc(NC(=O)c4cccc(OC(F)(F)F)c4)c3)c12	17.7% (inactive)
c1ccc(-c2n(Cc3ccc4ccccc4c3)c3c4ccccc4c4ccccc4c3[n+]2Cc2ccc3ccccc3c2)cc1	-61.4% (active)
COc1cc(/C=C/C(=O)c2cc(OC)c(OC)c(OC)c2)ccc1OCc1ccc(F)cc1	9.93% (active)
Clc1ccc2oc3c(NCCCn4ccnc4)c4ccccc4nc3c2c1	29% (inactive)
